Test results as given in the antibiotic and cytotoxicity screens of Wong et al. (2023).
The whole screen tested about 39,000 compounds, of which about 3,300 (8.5%) were called active. Many of the other results were omitted from the sample, so actives are more common in it than they were.

tested on: HepG2; assay: cytotoxicity call (relative viability < 0.9); settings: 10 µM

Compound	cytotoxicity call
C[C@@H]1CCCCO[C@@H](CN(C)Cc2ccc(Cl)c(Cl)c2)[C@H](C)CN([C@H](C)CO)C(=O)c2cc(NC(=O)CCC(F)(F)F)ccc2O1	inactive
C[C@@H]1CN([C@H](C)CO)C(=O)CCCn2cc(nn2)CO[C@@H]1CN(C)C(=O)Nc1cccc(Oc2ccccn2)c1	inactive
C[C@@H]1CN([C@@H](C)CO)C(=O)c2cccc(NS(=O)(=O)c3ccccc3)c2O[C@H]1CN(C)Cc1ccncc1	inactive
C[C@@H]1CN([C@H](C)CO)C(=O)c2cc(NS(=O)(=O)c3ccc(Cl)cc3)ccc2O[C@@H](C)CCCCO[C@H]1CN(C)Cc1ccc2c(c1)OCO2	inactive
CO[C@@H]1CN(C)C(=O)c2cc(NC(=O)c3cnccn3)ccc2OC[C@@H](C)N(CCC(F)(F)F)C[C@H]1C	inactive
N=C(N=C(N)N)Nc1ccccc1	inactive
COc1ccc(S(=O)(=O)Nc2ccc3c(c2)C(=O)N([C@H](C)CO)C[C@@H](C)[C@@H](CN(C)S(=O)(=O)c2ccc(Cl)cc2)OCCCC[C@H](C)O3)cc1	inactive
CN(C)CCCN1c2ccccc2Sc2ccc(Cl)cc21.Cl	active
C[C@H](CO)N1C[C@H](C)[C@H](CN(C)Cc2ccc(-c3ccccc3)cc2)Oc2ccc(NS(=O)(=O)c3ccc(Cl)cc3)cc2C1=O	active
Cc1ccc(S(=O)(=O)Nc2ccc3c(c2)CC(=O)N([C@@H](C)CO)C[C@@H](C)[C@@H](CN(C)S(=O)(=O)c2cn(C)cn2)O3)cc1	inactive
COc1ccc(/C=C/CN2CCC(C(=O)N[C@@H](c3ccc(-c4ccccc4)cc3)c3cnccn3)CC2)cc1	active
C[C@H]1CN([C@@H](C)CO)C(=O)c2cc(NC(=O)CCCN(C)C)ccc2O[C@H]1CN(C)Cc1ccc(Oc2ccccc2)cc1	active
[N-]=[N+]=NCCOCCNC(=O)CCCOc1ccc(CS(=O)c2nnc(-c3ccc(F)cc3)o2)nc1 (stereo not drawn)	active
CC(=O)NS(=O)(=O)c1ccc(N)cc1 [listing 2 of 2 here]	inactive
Nn1c(-c2ccncc2)n[nH]c1=S	inactive
Cc1noc(C)c1NC(=O)N[C@H]1CC[C@H](CC(=O)N2CCN(C)CC2)O[C@@H]1CO	inactive
C[C@@H]1CCCCO[C@@H](CN(C)C(=O)Nc2ccc(C(F)(F)F)cc2)[C@@H](C)CN([C@H](C)CO)C(=O)c2cc(NS(=O)(=O)c3cccs3)ccc2O1	inactive
Cc1cccc(NC(=O)CN2C(=O)CNC2=O)c1	inactive
O=CN[C@H](Cc1ccccc1)C(=O)O	inactive
O=C(C[C@H]1CC[C@@H]2[C@H](COC[C@@H](O)CN2C(=O)Nc2ccc(Cl)cc2)O1)NC1Cc2ccccc2C1	inactive
CC[C@H](C(=O)O)N1CCCC1	inactive
CC(=O)NS(=O)(=O)c1ccc(N)cc1 [listing 1 of 2 here]	active
C[C@@H]1CN([C@@H](C)CO)C(=O)c2cc(NS(=O)(=O)c3ccc(F)cc3)ccc2O[C@H]1CN(C)Cc1ccc(Oc2ccccc2)cc1	inactive
Cc1noc(C)c1NC(=O)N(C)C[C@H]1Oc2ncc(C#CCC(C)C)cc2C(=O)N([C@@H](C)CO)C[C@H]1C	inactive

Compound	cytotoxicity call
COCCOC(=O)N1C(=O)[C@@]2(c3cc(C#CC4=CCCCC4)ccc31)[C@H](C(=O)N1CCN(c3ncccn3)CC1)[C@H]1C(=O)O[C@H](c3ccccc3)[C@H](c3ccccc3)N1[C@@H]2c1ccc(O)cc1	inactive
C[C@H]1CN([C@@H](C)CO)C(=O)c2cc(C#CCc3ccccc3)cnc2O[C@H]1CN(C)C(=O)C1CCOCC1	inactive
CCc1nc2ccc(C(=O)NC3CCN(Cc4ccccc4)CC3)cn2c1N(C)CCN1CCOCC1	inactive
C[C@@H]1CN([C@H](C)CO)C(=O)c2cc(C#Cc3ccncc3)cnc2O[C@@H]1CN(C)C(=O)c1ccccc1F	inactive
C[C@@H]1CN([C@@H](C)CO)C(=O)c2cccc(NC(=O)NC3CCCCC3)c2O[C@@H]1CN(C)Cc1ccc(Oc2ccccc2)cc1	inactive
CC(C)NC(=O)Nc1ccc2c(c1)C(=O)N([C@@H](C)CO)C[C@@H](C)[C@@H](CN(C)Cc1ccc(C(F)(F)F)cc1)OCCCC[C@H](C)O2	inactive
C[C@H](C(=O)N(C)C[C@@H]1OCc2ccccc2-c2c(n(C)c3ccccc23)C(=O)N([C@H](C)CO)C[C@H]1C)c1ccccc1	inactive
CC(C)(C)[S@@+]([O-])N1Cc2cc(C(=O)NCc3ccc4c(c3)OCO4)nc(-c3ccc(-c4ccccc4)cc3)c2[C@H]1CCO	inactive
Cc1noc(C)c1S(=O)(=O)N(C)C[C@H]1Oc2ccc(NS(=O)(=O)c3ccccc3)cc2CC(=O)N([C@H](C)CO)C[C@H]1C	inactive
C[C@H]1CN([C@@H](C)CO)C(=O)CCCn2cc(nn2)CO[C@@H]1CN(C)S(=O)(=O)c1ccc(-n2cccn2)cc1	inactive
CC(C)c1cccc(NC(=O)C[C@H]2CC[C@H]3[C@@H](COc4ccc(NC(=O)c5ccc(C#N)cc5)cc4C(=O)N3C)O2)c1	inactive
C[C@@H]1CN([C@@H](C)CO)C(=O)c2cc(NS(=O)(=O)c3ccccc3)ccc2O[C@@H](C)CCCCO[C@H]1CN(C)Cc1ccc(C(F)(F)F)cc1	inactive
Cc1noc(C)c1S(=O)(=O)N(C)C[C@H]1Oc2ccc(NC(=O)C3CCCCC3)cc2CC(=O)N([C@H](C)CO)C[C@H]1C	inactive
C[C@H](CO)N1C[C@H](C)[C@H](CN(C)C(=O)Nc2ccccc2)OCCCC[C@H](C)Oc2ccc(NC(=O)CCC(F)(F)F)cc2C1=O	inactive
C[C@@H]1CCCCO[C@H](CN(C)S(=O)(=O)c2ccc(Cl)cc2)[C@@H](C)CN([C@H](C)CO)C(=O)c2cc(NC(=O)Nc3ccc(C(F)(F)F)cc3)ccc2O1	active
C[C@H]1CCCCO[C@@H](CN(C)S(=O)(=O)c2ccc(Cl)cc2)[C@@H](C)CN([C@@H](C)CO)C(=O)c2cc(NS(=O)(=O)c3ccc(Cl)cc3)ccc2O1	inactive
COc1ccc(S(=O)(=O)Nc2ccc3c(c2)C(=O)N([C@@H](C)CO)C[C@H](C)[C@@H](CN(C)C(=O)Nc2cccc4ccccc24)OCCCC[C@@H](C)O3)cc1	inactive
C[N+](C)(C)CCCCNC(=O)[C@H]1C[C@H]2C(=O)N[C@@H](CCCC[N+](C)(C)C)C(=O)N2[C@H]1c1cccc(OCCO)c1	inactive
C[C@@H]1CCCCO[C@H](CN(C)Cc2ccc3c(c2)OCO3)[C@H](C)CN([C@@H](C)CO)C(=O)c2cc(NC(=O)Nc3ccc(F)cc3)ccc2O1	active
CO[C@H]1CN(C)C(=O)c2cc(NS(=O)(=O)c3cn(C)cn3)ccc2OC[C@@H](C)N(Cc2cccc(F)c2)C[C@@H]1C	inactive
[N-]=[N+]=Nc1ccccc1[C@@H]1OC(c2ccc(OCCCO)cc2)=N[C@]1(CCS(=O)(=O)c1ccccc1)C(=O)NC[C@@H](O)CO	inactive
COc1ccc(-c2cc(=O)c3c(O)c(OC)c(OC)c(OC)c3o2)cc1OC	active
COc1ccc(S(=O)(=O)N(C)C[C@H]2Oc3ccc(NS(=O)(=O)c4ccccc4)cc3CC(=O)N([C@H](C)CO)C[C@@H]2C)cc1	inactive
COC(=O)c1ccc(C(=O)OC)nc1	active
